According to the supplement of paper PMC11732987, “Enantioselective OTUD7B fragment discovery through chemoproteomics screening and high-throughput optimisation” (Communications Chemistry, 2025):

Assays:
Test in all cases: log2 ratio of Biotin-Ahx-Ub-VS probe labelling (fragment/DMSO); higher = less target engagement (more negative = stronger competition), active = hit call of the paper (q ≤ 0.05, log2 ratio ≤ -1)
Conditions in all cases: compound concentration: 200 uM; treatment time: 3 h
USP34 = USP34 (UniProt Q70CQ2)
Outline: (§1)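 HEK293T lysate in Tris/CHAPS/IGEPAL buffer with protease inhibitors (495 µg per sample) was given fragment at 200 µM or vehicle for 3 h, in triplicate. It then received Biotin-Ahx-Ub-VS at 0.5 µM final for 1 h. Labelled DUBs were NeutrAvidin-enriched, digested with LysC and trypsin, and run by diaPASEF LC-MS/MS. Values are average log2 fragment/vehicle ratios by unpaired t-test on global-median-normalised Spectronaut quantities of proteins with ≥2 unique peptides.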

USP36 = biological target: T1, USP36 (UniProt Q9P275)
T1 sequence (whole entry): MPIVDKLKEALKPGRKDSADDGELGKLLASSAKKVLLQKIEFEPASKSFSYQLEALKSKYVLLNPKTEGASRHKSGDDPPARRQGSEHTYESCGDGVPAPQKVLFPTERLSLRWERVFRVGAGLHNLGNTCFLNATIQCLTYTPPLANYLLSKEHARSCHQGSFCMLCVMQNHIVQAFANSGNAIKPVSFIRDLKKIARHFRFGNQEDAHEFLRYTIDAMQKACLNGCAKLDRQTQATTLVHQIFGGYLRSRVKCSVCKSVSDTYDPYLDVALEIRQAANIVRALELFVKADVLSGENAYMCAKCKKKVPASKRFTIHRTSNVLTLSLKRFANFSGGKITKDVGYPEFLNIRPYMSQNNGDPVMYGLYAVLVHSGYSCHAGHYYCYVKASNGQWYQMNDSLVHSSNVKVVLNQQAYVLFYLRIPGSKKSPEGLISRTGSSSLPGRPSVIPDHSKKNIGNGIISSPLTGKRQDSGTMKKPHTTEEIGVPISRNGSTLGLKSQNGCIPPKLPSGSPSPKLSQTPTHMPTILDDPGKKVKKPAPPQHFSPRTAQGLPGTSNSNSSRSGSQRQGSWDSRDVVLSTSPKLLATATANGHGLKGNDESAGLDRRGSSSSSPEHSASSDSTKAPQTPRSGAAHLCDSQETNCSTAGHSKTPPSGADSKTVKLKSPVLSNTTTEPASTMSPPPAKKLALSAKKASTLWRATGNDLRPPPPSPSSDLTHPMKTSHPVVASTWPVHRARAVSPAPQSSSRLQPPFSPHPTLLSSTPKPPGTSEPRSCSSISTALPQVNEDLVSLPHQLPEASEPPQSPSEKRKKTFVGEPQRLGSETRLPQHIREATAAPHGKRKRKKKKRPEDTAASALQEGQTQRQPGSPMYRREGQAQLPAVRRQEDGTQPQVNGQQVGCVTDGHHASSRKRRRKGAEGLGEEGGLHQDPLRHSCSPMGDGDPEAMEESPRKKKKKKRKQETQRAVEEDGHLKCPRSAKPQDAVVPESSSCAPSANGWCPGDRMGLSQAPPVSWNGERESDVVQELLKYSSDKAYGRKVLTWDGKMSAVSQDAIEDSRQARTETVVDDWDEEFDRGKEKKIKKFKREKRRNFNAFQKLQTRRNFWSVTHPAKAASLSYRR
Outline: as §1

USP38 = biological target: T2, USP38 (UniProt Q8NB14)
T2 sequence (whole entry): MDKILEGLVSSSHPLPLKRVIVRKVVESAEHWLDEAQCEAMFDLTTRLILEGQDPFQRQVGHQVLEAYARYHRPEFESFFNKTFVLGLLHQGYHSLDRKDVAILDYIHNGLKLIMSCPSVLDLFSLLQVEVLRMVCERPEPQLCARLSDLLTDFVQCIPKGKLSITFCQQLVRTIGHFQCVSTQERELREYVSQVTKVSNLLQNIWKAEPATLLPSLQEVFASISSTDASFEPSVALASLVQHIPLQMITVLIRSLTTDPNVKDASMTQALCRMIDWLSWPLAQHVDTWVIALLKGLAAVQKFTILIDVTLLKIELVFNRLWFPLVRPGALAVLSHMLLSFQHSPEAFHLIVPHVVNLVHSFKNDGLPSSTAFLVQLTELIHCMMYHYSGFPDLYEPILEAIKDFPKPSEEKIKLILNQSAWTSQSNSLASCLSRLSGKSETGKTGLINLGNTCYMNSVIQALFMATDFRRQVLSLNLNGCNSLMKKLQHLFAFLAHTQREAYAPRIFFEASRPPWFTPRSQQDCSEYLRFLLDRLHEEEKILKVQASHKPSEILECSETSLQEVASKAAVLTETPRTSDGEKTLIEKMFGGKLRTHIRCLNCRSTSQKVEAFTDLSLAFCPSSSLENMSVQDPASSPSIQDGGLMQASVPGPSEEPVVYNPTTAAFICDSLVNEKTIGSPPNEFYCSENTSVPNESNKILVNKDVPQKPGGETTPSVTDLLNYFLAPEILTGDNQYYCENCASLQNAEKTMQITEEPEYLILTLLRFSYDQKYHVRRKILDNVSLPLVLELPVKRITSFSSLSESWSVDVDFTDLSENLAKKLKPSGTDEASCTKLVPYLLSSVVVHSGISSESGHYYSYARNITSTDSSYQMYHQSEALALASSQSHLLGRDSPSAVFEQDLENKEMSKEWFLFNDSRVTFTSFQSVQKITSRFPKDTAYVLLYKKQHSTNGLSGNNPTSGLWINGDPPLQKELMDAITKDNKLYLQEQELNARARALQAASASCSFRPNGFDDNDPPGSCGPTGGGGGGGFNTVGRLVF
Outline: as §1

USP39 = biological target: T3, USP39 (UniProt Q53GS9)
T3 sequence (whole entry): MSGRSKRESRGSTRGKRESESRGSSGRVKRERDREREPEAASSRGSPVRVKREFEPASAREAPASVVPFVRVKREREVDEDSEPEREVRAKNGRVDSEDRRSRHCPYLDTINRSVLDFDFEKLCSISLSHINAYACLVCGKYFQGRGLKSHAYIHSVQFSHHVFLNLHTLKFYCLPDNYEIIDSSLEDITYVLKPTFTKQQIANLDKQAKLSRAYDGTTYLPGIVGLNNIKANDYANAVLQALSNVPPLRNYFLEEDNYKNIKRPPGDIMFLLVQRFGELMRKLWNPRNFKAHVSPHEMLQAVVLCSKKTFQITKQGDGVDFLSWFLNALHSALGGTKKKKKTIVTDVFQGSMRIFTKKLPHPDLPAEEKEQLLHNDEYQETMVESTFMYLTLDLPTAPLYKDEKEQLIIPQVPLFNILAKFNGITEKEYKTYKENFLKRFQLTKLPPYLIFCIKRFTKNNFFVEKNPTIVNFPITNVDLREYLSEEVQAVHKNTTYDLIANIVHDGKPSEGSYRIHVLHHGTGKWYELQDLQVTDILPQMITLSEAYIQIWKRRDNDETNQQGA
Outline: as §1

USP4 = biological target: T4, USP4 (UniProt Q13107)
T4 sequence (whole entry): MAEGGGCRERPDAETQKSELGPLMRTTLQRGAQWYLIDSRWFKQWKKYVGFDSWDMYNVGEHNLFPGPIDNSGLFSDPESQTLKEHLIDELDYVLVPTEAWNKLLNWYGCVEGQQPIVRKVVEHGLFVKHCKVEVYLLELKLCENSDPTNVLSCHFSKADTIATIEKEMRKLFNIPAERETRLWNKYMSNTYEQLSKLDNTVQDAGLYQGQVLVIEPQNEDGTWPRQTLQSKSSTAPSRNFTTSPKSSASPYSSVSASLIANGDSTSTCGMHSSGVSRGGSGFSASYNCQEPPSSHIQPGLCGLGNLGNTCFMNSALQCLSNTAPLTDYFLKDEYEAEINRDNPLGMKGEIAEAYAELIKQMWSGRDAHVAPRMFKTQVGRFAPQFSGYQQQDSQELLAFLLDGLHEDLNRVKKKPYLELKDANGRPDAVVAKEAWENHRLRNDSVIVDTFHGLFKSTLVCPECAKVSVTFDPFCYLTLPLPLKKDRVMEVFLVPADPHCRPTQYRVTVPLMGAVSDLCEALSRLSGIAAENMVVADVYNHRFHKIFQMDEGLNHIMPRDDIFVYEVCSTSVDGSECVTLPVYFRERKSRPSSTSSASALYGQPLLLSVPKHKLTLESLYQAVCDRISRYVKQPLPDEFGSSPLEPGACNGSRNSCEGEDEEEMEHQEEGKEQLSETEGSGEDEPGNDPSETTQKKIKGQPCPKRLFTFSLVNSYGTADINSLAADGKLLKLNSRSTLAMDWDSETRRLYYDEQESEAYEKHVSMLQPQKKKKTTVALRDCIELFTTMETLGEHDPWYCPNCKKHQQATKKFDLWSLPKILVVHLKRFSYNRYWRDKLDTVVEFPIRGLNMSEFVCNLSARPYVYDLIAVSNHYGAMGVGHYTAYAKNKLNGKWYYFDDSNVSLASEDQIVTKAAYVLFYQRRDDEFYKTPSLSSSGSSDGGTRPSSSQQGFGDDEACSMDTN
Outline: as §1

Measured: log2 ratio of Biotin-Ahx-Ub-VS probe labelling

Chain of USP34 (Q70CQ2 whole entry, the tested form may be a part): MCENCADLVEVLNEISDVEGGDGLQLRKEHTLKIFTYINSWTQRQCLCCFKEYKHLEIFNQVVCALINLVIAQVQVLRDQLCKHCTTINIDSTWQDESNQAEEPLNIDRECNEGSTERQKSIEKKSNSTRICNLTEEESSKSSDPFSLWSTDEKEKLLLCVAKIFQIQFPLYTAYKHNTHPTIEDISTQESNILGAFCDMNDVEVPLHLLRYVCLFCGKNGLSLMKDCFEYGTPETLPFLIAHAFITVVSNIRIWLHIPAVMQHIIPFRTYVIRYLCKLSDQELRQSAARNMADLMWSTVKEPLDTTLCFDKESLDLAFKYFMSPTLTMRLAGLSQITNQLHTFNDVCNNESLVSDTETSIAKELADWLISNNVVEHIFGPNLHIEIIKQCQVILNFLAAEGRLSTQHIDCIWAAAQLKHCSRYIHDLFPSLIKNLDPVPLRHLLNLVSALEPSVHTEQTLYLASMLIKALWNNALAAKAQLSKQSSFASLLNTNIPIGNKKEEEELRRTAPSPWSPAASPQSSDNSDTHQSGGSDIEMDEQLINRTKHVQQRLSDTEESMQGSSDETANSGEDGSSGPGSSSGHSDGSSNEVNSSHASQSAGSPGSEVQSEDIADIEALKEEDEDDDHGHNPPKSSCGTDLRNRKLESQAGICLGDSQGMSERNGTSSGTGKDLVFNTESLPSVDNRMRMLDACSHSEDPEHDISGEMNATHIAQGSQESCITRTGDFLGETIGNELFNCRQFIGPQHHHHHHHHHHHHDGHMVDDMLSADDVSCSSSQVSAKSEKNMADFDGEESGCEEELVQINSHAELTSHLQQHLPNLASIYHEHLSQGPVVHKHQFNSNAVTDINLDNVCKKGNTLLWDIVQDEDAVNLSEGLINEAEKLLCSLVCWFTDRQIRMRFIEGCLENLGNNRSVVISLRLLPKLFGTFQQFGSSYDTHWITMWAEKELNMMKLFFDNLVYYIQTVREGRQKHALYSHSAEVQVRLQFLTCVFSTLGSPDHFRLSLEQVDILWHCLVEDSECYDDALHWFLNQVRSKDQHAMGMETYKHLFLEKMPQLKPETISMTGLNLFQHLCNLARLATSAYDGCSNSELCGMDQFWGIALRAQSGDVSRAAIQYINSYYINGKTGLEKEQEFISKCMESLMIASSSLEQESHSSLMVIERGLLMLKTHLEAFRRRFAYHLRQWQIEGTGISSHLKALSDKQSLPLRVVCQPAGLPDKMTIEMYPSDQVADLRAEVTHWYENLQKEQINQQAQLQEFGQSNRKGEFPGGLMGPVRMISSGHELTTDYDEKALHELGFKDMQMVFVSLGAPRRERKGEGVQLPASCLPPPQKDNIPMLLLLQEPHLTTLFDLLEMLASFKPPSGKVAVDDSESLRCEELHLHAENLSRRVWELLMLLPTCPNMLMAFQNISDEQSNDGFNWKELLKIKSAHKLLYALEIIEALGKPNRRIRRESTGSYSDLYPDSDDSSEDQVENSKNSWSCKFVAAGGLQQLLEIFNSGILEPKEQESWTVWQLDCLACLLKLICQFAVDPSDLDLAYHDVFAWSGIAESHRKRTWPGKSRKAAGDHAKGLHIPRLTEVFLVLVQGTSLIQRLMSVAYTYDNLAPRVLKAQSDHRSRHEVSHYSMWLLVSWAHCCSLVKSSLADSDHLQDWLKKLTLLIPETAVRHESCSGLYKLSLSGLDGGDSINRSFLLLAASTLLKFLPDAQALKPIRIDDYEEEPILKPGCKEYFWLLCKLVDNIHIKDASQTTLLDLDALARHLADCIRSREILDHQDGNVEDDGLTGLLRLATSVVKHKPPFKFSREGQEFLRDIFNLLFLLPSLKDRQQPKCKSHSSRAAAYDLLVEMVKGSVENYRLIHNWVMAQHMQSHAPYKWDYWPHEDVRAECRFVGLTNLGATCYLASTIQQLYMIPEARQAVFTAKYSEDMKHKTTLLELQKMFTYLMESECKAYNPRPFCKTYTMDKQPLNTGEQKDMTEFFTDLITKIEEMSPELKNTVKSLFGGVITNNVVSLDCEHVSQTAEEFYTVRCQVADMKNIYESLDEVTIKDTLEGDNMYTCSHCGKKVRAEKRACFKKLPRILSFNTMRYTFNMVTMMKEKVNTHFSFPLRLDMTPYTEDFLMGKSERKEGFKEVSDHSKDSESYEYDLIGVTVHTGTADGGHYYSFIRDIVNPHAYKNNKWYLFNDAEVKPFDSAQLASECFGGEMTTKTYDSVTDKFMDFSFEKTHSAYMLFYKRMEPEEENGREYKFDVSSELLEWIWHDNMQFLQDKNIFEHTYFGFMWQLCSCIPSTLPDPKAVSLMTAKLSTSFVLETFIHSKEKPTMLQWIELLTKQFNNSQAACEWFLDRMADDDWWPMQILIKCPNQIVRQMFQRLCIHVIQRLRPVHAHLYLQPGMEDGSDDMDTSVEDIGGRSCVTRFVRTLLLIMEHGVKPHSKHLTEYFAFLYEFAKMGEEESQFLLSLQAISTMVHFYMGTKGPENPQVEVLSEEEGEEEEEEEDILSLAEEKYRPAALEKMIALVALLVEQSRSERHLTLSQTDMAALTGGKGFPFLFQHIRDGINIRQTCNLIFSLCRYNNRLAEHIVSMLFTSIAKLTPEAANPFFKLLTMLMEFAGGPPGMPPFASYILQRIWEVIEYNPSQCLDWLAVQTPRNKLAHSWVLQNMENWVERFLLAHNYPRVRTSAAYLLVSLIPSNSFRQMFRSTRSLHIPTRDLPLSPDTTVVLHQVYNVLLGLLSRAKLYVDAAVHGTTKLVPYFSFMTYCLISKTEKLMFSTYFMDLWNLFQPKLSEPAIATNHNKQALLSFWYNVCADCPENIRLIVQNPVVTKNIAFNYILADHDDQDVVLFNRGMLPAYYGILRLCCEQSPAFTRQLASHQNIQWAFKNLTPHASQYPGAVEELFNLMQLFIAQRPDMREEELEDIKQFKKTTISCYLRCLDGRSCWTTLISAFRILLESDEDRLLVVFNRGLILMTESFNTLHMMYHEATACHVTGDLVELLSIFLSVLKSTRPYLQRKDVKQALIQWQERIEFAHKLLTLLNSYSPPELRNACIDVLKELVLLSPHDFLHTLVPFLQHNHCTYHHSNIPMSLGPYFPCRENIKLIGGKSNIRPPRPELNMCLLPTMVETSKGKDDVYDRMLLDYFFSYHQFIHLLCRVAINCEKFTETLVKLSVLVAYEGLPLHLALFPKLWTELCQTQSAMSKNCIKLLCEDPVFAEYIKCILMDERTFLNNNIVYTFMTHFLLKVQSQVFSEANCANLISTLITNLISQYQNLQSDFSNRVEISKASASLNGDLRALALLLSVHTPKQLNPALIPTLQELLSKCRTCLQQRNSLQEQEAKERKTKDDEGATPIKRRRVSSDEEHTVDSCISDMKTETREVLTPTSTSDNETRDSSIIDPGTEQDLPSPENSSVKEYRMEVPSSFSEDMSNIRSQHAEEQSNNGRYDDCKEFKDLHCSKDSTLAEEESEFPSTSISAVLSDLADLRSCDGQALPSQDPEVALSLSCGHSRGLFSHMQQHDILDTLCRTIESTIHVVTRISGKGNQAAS

O=C(CCl)N1CCCC2CCCCC21 (stereo not given)
inactive: USP34 -0.14 | USP36 -0.176 | USP38 -0.0442 | USP39 -0.107 | USP4 -0.14
